From PubChem BioAssay (NCATS)
Records with an inconclusive call do not appear. Entries that show only a call come without a potency. Active and inactive are the calls of the source. Calls come from the whole dose curve; as a rule, active = well fitted inhibition curve with a large enough effect in the main read-out, with a control signal flat (not every such curve was filed as active); inconclusive = small, poorly fitted or top-dose-only effect, or effect the other way, or a change in a side signal; inactive = no such curve, though single readings can be large or run the other way.

Assay: Nrf2 qHTS screen for inhibitors: Validation (AID 493153)
Settings: A549 ARE-Fluc reporter, 18-24 h; Potency: luciferase luminescence; viability change: measured here: cytotoxicity max response; luciferase luminescence, at 46.1 µM (top of the series)
Excerpt: NIH Molecular Libraries Probe Production Network [MLPCN] NIH Chemical Genomics Center [NCGC] MLPCN Grant: R03-MH092170-01 Assay Provider: Shyam Biswal, Johns Hopkins University Assay Overview: Nrf2 is a transcription factor that maintains cellular redox homoestasis and protects cells from xenobiotics. Nrf2 binds to the antioxidant response element (ARE) to induce gene expression of a broad spectrum of genes that encode for antioxidants. […] Finding a small molecule that act as an inhibitor of Nrf2 function would represent a novel therapeutic target that could lead to improvement in survival of patients undergoing chemo- and/or radio- therapy. 1. Shibata, T., et al., Genetic Alteration of Keap1 Confers Constitutive Nrf2 Activation and Resistance to Chemotherapy in Gallbladder Cancer. Gastroenterology, 2008. 2. Sjoblom, T., et al., The consensus coding sequences of human breast and colorectal cancers. Science, 2006. 314(5797): p. 268-74.
Assay Protocol Summary: A concentration-response assay was performed with A549 ARE_Fluc cells which are suspended in 5% FBS OPTI-MEM. Five uL were dispensed into 1536-well white TC-treated plate using the Kalypsys dispenser to achieve a density of 5000 cells/well in all columns except column 1. The plate is incubated at 37deg C at 5% CO2 for 2 hours before 23 nL of compounds are added with the Kalypsys pin tool equipped with a 1,536-pin array containing 10-nL slotted pins (FP1S10, 0.457-mm diameter, 50.8 mm long; V&P Scientific). The control compounds Budesonide and Staurosporine are both added at a concentration of 2mM and Budesonide is also added as a 1:10 titration, starting at 200uM, to achieve dose-response. After an 18-24 hour incubation at 37deg C at 5% CO2, 5ul of medium is added to column 1. Afterwards 1ul of 5x of CellTiter-Fluor (Promega) is added to every well. The plate is then incubated at 37deg C at 5% CO2 for 30 minutes before they are read on the ViewLux (Perkin Elmer) for a fluorescent read Ex=405(10)/Em=525(10) for a 3 second exposure, 2x binning, and high gain. Then 3 uL of 3x BugLite is dispensed into all wells and the plate is incubated at ambient room temperature for 15 minutes. Afterwards another ViewLux read is performed using the clear filter to get a luminescent read with the settings of 40 second exposure, 2x binning, and high gain. Cytotoxicity is assessed through the first fluorescent read and then biochemical activity against Nrf2 is measured in the luminescent read.

| SMILES | Potency | viability change [%] |
| --- | --- | --- |
| COCCOC(=O)C1=C(C)NC(C)=C(C(=O)OC(C)C)C1c1cccc([N+](=O)[O-])c1 (stereo not given) | inactive | 0.126 |
| C=CCc1ccccc1OCC(O)CNC(C)C (stereo not given) | inactive | -7.73 |
| CCN(CC)CCOCCOC(=O)C1(c2ccccc2)CCCC1 | inactive | 0.933 |
| Cc1scc2c1N(C(=O)CN1CCN(C)CC1)c1ccccc1NC2=O | inactive | 3.95 |
| O=C(O)CN(CCN(CC(=O)O)CC(=O)O)CCN(CC(=O)O)CC(=O)O | inactive | -0.829 |
| C(=C\c1ccccc1)/CN1CCN(C(c2ccccc2)c2ccccc2)CC1 | inactive | -2.4 |
| CCC(=O)c1ccc2c(c1)N(CCCN(C)C)c1ccccc1S2 | inactive | -14.9 |
| Nc1nc(N)c2nc(-c3ccccc3)c(N)nc2n1 | inactive | 5.44 |
| CC(C)(C)c1ccc(C(=O)CCCN2CCC(OC(c3ccccc3)c3ccccc3)CC2)cc1 | inactive | -5.59 |
| COc1cc2c(cc1OC)-c1cc(=Nc3c(C)cc(C)cc3C)n(C)c(=O)n1CC2 | inactive | -6.02 |
| CN(C)CCCN1c2ccccc2Sc2ccccc21 | inactive | 1.11 |
| CCCCNc1ccc(C(=O)OCCN(C)C)cc1 | inactive | 2.59 |
| Fc1ccc(C(c2ccc(F)cc2)N2CCN(C/C=C/c3ccccc3)CC2)cc1 | inactive | -8.46 |
| Cc1ccc(/C(=C\CN2CCCC2)c2ccccn2)cc1 | inactive | 2.7 |
| CN(C)CCN(Cc1cccs1)c1ccccn1 | inactive | -0.0804 |
| CCCC(C(=O)OCCN(CC)CC)(c1ccccc1)c1ccccc1 | inactive | -7.4 |
| Cc1nc2sccn2c(=O)c1CCN1CCC(=C(c2ccc(F)cc2)c2ccc(F)cc2)CC1 | inactive | -8.03 |
| CCN1CCc2nc(N)oc2CC1 | inactive | -0.627 |
| NS(=O)(=O)c1cc2c(cc1Cl)NC(C1CC3C=CC1C3)NS2(=O)=O (stereo not given) | inactive | 12.8 |
| CN(C)CCCN1c2ccccc2Sc2ccc(C(F)(F)F)cc21 | inactive | 0.635 |
